High-throughput results from PubChem.
NOMO-1 viab: NOMO-1 AML cell viability reduction, primary screen, STK33 inhibitor project, CellTiter-Glo luminescence; 37,000 tested, 7.5% active; AID 2330, 2010; NOMO-1 AML viability, 72 h; inhibition, % (test concentration not listed); in the data active means inhibition above about 80%; inconclusive means no clear call, values can overlap the other calls
PD-1 reversal: activators reversing PD-1 mediated T-cell inhibition, primary screen, luminescence, primary human CD4 T cells, PD-L1 beads; CellTiter-Glo 96 h; activation, % (no concentration beside the values); 29,000 tested, under 10 active; AID 2316, 2010; call rule not given here;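 further: 0% = median vehicle wells and 100% = positive control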
Shh pathway inh: Hedgehog pathway signaling inhibitors, primary screen, luminescence, Shh-LIGHT2 cells, Gli-luciferase; 22,000 tested, 2.1% active; Shh-LIGHT2 Gli-luciferase reporter, 30 h; AID 2313, 2010; inhibition, % (no concentration beside the values);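 active means mean inhibition across valid replicates above about 65%, limit read from the data; inconclusive means mean under the limit, yet half or more replicates past it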;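 further: pathway switched on by Shh-conditioned medium diluted 1 in 25 in low serum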
* marks the source's active call; other numbers are inactive results; ? = inconclusive; · = not tested or not shown. Shown are actives, neighbours in structure and some others; about 7.7% of the full set was active somewhere.

SMILES	NOMO-1 viab	PD-1 reversal	Shh pathway inh
O=C1CSCC(=O)N1c1cccnc1	-2	0	-15
CCOC(=O)Cn1c(-c2cccnc2)nc(-c2ccccc2)c1-c1ccccc1	115*	-12	-5
COc1cc(NC(=O)COc2cc(Cl)c(Cl)cc2Cl)ccc1NC(=O)c1cc2ccccc2o1	?	-4	·
C[C@@H]1CN([C@H](C)CO)C(=O)Cc2cc(NS(=O)(=O)c3ccccc3)ccc2O[C@H]1CN(C)Cc1ccccc1	20	·	17
C[C@H]1CN([C@@H](C)CO)C(=O)c2cccc(NC(=O)Nc3ccc(F)cc3)c2O[C@@H]1CN(C)Cc1ccc(C(F)(F)F)cc1	57	0	0
COc1ccc([N+](=O)[O-])cc1N(CC(=O)Nc1ccccc1Br)S(C)(=O)=O	1	·	·
C[C@H](CS)C(=O)N1CCC[C@H]1C(=O)O	12	·	-23
CC(C)Cn1c(=S)[nH]c2ccccc2c1=O	37	-2	-22
COc1cccc2sc(NC(=O)c3ccc(S(=O)(=O)N(C)C)cc3)nc12	27	3	31
C[C@H]1CN([C@@H](C)CO)C(=O)Cc2cc(NS(=O)(=O)c3ccc(F)cc3)ccc2O[C@@H]1CN(C)Cc1ccc(Oc2ccccc2)cc1	96*	-2	-8
COc1ccc(OC)c(NC(=O)CC2Sc3ccccc3NC2=O)c1 (configuration not stated)	3	-1	·
CC(C)NC(=O)Nc1ccc2c(c1)CC(=O)N([C@@H](C)CO)C[C@@H](C)[C@@H](CN(C)S(=O)(=O)c1ccc(Cl)cc1)O2	60	-1	23
CC1=C2CCC(C(=O)O)=CC2C(C(C)C)CC1 (configuration not stated)	-1	0	-24
Cn1c(CN2CCOCC2)nnc1SCC(=O)Nc1ccc2ccccc2c1	34	0	·
O=C(CCc1ccc(O)cc1)CC(CCc1ccc(O)cc1)O[C@@H]1OC[C@@H](O)[C@H](O)[C@H]1O (some centres not stated)	113*	-2	11
Cc1ccc(NC(=O)CSc2nnc(-c3ccc(Cl)c(Cl)c3)n2C)cc1C	2	·	·
C[C@H](CO)N1C[C@H](C)[C@H](CN(C)S(=O)(=O)c2ccc(F)cc2)Oc2c(NC(=O)Nc3ccccc3)cccc2C1=O	17	-1	100*
COc1ccc(-n2nc3cc(C)c(NC(=S)NC(=O)COc4cccc(C)c4)cc3n2)cc1Cl	47	-4	·
COc1ccc(-c2cc(C)nc(SCC(=O)Nc3ccccc3F)n2)cc1	12	-4	·
Cc1ccc(-c2nnc(SCC(=O)Nc3c(Cl)cc(Cl)cc3Cl)n2C)cc1	13	2	·
C[C@H](CO)N1C[C@H](C)[C@H](CN(C)Cc2ccc(Cl)c(Cl)c2)Oc2ccc(NC(=O)Nc3cccc4ccccc34)cc2C1=O	17	-3	·
C[C@H]1CN([C@@H](C)CO)C(=O)c2cccc(NS(=O)(=O)c3ccc(Cl)cc3)c2O[C@H]1CN(C)Cc1ccc(Oc2ccccc2)cc1	?	0	49
COc1ccc(S(=O)(=O)Nc2ccc3c(c2)CC(=O)N([C@@H](C)CO)C[C@@H](C)[C@@H](CN(C)Cc2ccc(C(F)(F)F)cc2)O3)cc1	95*	0	-6
Cn1c(=S)[nH]c2sc3c(c2c1=O)CCC(C(C)(C)C)C3 (configuration not stated)	123*	-5	-28
O=C(CCn1cnc2ccccc2c1=O)Nc1ccccc1Br	-11	·	·
SMILES	NOMO-1 viab	PD-1 reversal	Shh pathway inh
Cc1ccc(S(=O)(=O)Nc2ccc3c(c2)CC(=O)N([C@@H](C)CO)C[C@@H](C)[C@@H](CN(C)Cc2ccc(Cl)c(Cl)c2)O3)cc1	83*	-3	-8
CCC1C(=O)O[C@]23C=C[C@@H]4C(C(=O)O)=CO[C@H](OC12)[C@@H]43 (some centres not stated)	46	0	-16
Cc1ccc(N(Cc2ccc(C(=O)Nc3cc([N+](=O)[O-])ccc3C)cc2)S(C)(=O)=O)cc1C	4	-4	·
O=C(O)c1cc(NS(=O)(=O)c2cccc3cccnc23)ccc1O	-7	1	·
CC(C)NC(=O)Nc1ccc2c(c1)CC(=O)N([C@@H](C)CO)C[C@@H](C)[C@@H](CN(C)Cc1ccc(-c3ccccc3)cc1)O2	94*	0	19
COc1cccc2c1C(=O)c1c(O)c3c(c(O)c1C2=O)C[C@@](O)(C(C)=O)C[C@@H]3O[C@H]1C[C@H](N)[C@H](O)[C@H](C)O1	121*	·	99*
Cc1ccc(S(=O)(=O)N(C)C[C@H]2Oc3c(NC(=O)Nc4ccc(C(F)(F)F)cc4)cccc3C(=O)N([C@@H](C)CO)C[C@@H]2C)cc1	63	-1	-29
O=C(CSC1CC(=O)N(c2ccccc2)C1=O)Nc1ccccc1F (configuration not stated)	26	·	·
C[C@H](CO)N1C[C@H](C)[C@@H](CN(C)Cc2ccccc2)Oc2c(NC(=O)Nc3ccc4c(c3)OCO4)cccc2C1=O	61	-2	-13
O=C(/C=C/c1ccccc1)CC(=O)/C=C/c1ccccc1	58	0	-12
C[C@@H]1CN([C@H](C)CO)C(=O)Cc2cc(NC(=O)CCCCCC(=O)Nc3ccccc3N)ccc2O[C@H]1CN(C)CC1CCCCC1	120*	0	·
CCCN1C(=O)C(O)(CC(=O)c2ccc(OC)c([N+](=O)[O-])c2)c2ccccc21 (configuration not stated)	118*	·	·
Cc1nnc(NC(C)C)s1	-6	1	1
Cc1ccc([N+](=O)[O-])cc1NC(=O)CN(c1cc(C(F)(F)F)ccc1Cl)S(C)(=O)=O	22	0	·
CCOC(=O)c1cnc(SCC(=O)Nc2ccc(F)c(F)c2F)nc1N	5	2	·
C[C@@H]1CN([C@@H](C)CO)C(=O)c2cc(NS(=O)(=O)c3ccc(F)cc3)ccc2O[C@@H]1CN(C)Cc1ccc(-c2ccccc2)cc1	111*	-3	·
CC(NS(=O)(=O)c1ccc(F)cc1)C(=O)Nc1cc(Cl)ccc1Oc1ccccc1 (configuration not stated)	29	·	·
C[C@@H]1CN([C@H](C)CO)C(=O)c2cccc(NC(=O)Nc3ccc(C(F)(F)F)cc3)c2O[C@H]1CN(C)Cc1ccc(Oc2ccccc2)cc1	71	-2	-16
